Measured values: PubChem BioAssay AID1159580 (chemical genetic matrix, 2015)
The campaign covered roughly 5,500 compounds. About 2,000 (36%) were called active. Another 18% or so got no clear call; they are omitted. Rule as the data show it: active = normalized growth mostly below about 0.91 (no sharp cut-off); inconclusive = no clear call, values can overlap the other calls; inactive = mostly above about 0.92. This is one part of the list.

Experiment: chemical genetic growth profiling, strain panel (AID 1159580);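 also: tested at 20 µM; growth read once vehicle control cultures reached saturation at 30 °C; 1 = growth at the plate median or of vehicle wells; lower values mean less growth of the strain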
Details: growth OD

Measured: normalized growth

N[C@H](Cc1ccccc1)C(=O)O
inactive: S. cerevisiae deletion strains, locus YJR043C, strain POL32, active compounds read low 1.01 | S. cerevisiae deletion strains, locus YJR066W, strain TOR1, active compounds read low 0.943 | S. cerevisiae deletion strains, locus YKL009W, strain mrt4, active compounds read low 1.01 | S. cerevisiae deletion strains, locus YKL068W, active compounds read low 1.01 | S. cerevisiae deletion strains, locus YKL085W, strain MDH1 (second series), active compounds read low 1.01 | S. cerevisiae deletion strains, locus YKL085W, strain MDH1, active compounds read low 1.01 | S. cerevisiae deletion strains, locus YKL160W, strain elf1, active compounds read low 1.04 | S. cerevisiae deletion strains, locus YKL190W, strain CNB1, active compounds read low 1.02 | S. cerevisiae deletion strains, locus YKR001C, strain vps1, active compounds read low 0.997 | S. cerevisiae deletion strains, locus YKR026C, strain gcn3, active compounds read low 0.988 | S. cerevisiae deletion strains, locus YKR091W, strain srl3, active compounds read low 1 | S. cerevisiae deletion strains, locus YLL001W, strain dnm1, active compounds read low 0.973 | S. cerevisiae deletion strains, locus YLL026W, active compounds read low 0.984 | S. cerevisiae deletion strains, locus YLL041C, strain sdh2, active compounds read low 1 | S. cerevisiae deletion strains, locus YLR027C, strain aat2, active compounds read low 1 | S. cerevisiae deletion strains, locus YLR039C, strain RIC1, active compounds read low 1.02 | S. cerevisiae deletion strains, locus YLR058C, strain SHM2, active compounds read low 1.02 | S. cerevisiae deletion strains, locus YLR102C, strain apc9, active compounds read low 0.995 | S. cerevisiae deletion strains, locus YLR113W, strain HOG1, active compounds read low 1.05 | S. cerevisiae deletion strains, locus YLR221C, strain rsa3, active compounds read low 0.975 | S. cerevisiae deletion strains, locus YLR258W, strain gsy2, active compounds read low 1.03 | S. cerevisiae deletion strains, locus YLR262C, strain YPT6 (second series), active compounds read low 0.987 | S. cerevisiae deletion strains, locus YLR262C, strain YPT6, active compounds read low 1.04 | S. cerevisiae deletion strains, locus YLR268W, strain sec22, active compounds read low 0.994 | S. cerevisiae deletion strains, locus YLR320W, strain mms22, active compounds read low 0.949 | S. cerevisiae deletion strains, locus YLR330W, strain CHS5, active compounds read low 1.02 | S. cerevisiae deletion strains, locus YLR342W, strain FKS1 (second series), active compounds read low 1 | S. cerevisiae deletion strains, locus YLR342W, strain FKS1, active compounds read low 1.02 | S. cerevisiae deletion strains, locus YLR357W, strain rsc2, active compounds read low 1.01 | S. cerevisiae deletion strains, locus YLR370C, strain arc18, active compounds read low 1 | S. cerevisiae deletion strains, locus YLR371W, strain rom2, active compounds read low 0.982 | S. cerevisiae deletion strains, locus YLR384C, strain iki3, active compounds read low 0.991 | S. cerevisiae deletion strains, locus YLR418C, strain cdc73, active compounds read low 0.975 | S. cerevisiae deletion strains, locus YML016C, strain PPZ1, active compounds read low 1.01 | S. cerevisiae deletion strains, locus YML032C, strain rad52, active compounds read low 0.986 | S. cerevisiae deletion strains, locus YML120C, strain ndi1, active compounds read low 0.987 | S. cerevisiae deletion strains, locus YML124C, strain tub3, active compounds read low 0.997 | S. cerevisiae deletion strains, locus YMR058W, strain fet3, active compounds read low 0.987 | S. cerevisiae deletion strains, locus YMR078C, strain ctf18, active compounds read low 1 | S. cerevisiae deletion strains, locus YMR125W, strain sto1, active compounds read low 1 | S. cerevisiae deletion strains, locus YMR129W, active compounds read low 0.978 | S. cerevisiae deletion strains, locus YMR205C, strain PFK2, active compounds read low 0.985 | S. cerevisiae deletion strains, locus YMR223W, strain ubp8, active compounds read low 1.01 | S. cerevisiae deletion strains, locus YMR231W, strain pep5, active compounds read low 0.984 | S. cerevisiae deletion strains, locus YMR263W, strain SAP30, active compounds read low 1.01 | S. cerevisiae deletion strains, locus YMR307W, strain GAS1, active compounds read low 1.01 | S. cerevisiae deletion strains, locus YNL067W, strain RPL9B, active compounds read low 1.02 | S. cerevisiae deletion strains, locus YNL071W, strain lat1, active compounds read low 0.983 | S. cerevisiae deletion strains, locus YNL128W, strain TEP1, active compounds read low 1.02 | S. cerevisiae deletion strains, locus YNL153C, strain GIM3, active compounds read low 1.03 | S. cerevisiae deletion strains, locus YNL183C, strain NPR1, active compounds read low 0.988 | S. cerevisiae deletion strains, locus YNL209W, strain ssb2, active compounds read low 1.02 | S. cerevisiae deletion strains, locus YNL233W, strain BNI4, active compounds read low 1.01 | S. cerevisiae deletion strains, locus YNL248C, strain rpa49, active compounds read low 1 | S. cerevisiae deletion strains, locus YNL250W, strain rad50, active compounds read low 1 | S. cerevisiae deletion strains, locus YNL271C, strain bni1, active compounds read low 1.01 | S. cerevisiae deletion strains, locus YNL298W, strain CLA4, active compounds read low 1.02 | S. cerevisiae deletion strains, locus YNL307C, strain MCK1, active compounds read low 0.993 | S. cerevisiae deletion strains, locus YNL322C, strain KRE1 (second series), active compounds read low 1.03 | S. cerevisiae deletion strains, locus YNR049C, strain mso1, active compounds read low 1 | S. cerevisiae deletion strains, locus YNR052C, strain pop2, active compounds read low 1.01 | S. cerevisiae deletion strains, locus YOL006C, strain TOP1, active compounds read low 1.03 | S. cerevisiae deletion strains, locus YOL012C, strain htz1 2.29 | S. cerevisiae deletion strains, locus YOL147C, strain pex11, active compounds read low 1.01 | S. cerevisiae deletion strains, locus YOR001W, strain rrp6, active compounds read low 0.943 | S. cerevisiae deletion strains, locus YOR061W, strain CKA2, active compounds read low 1.02 | S. cerevisiae deletion strains, locus YOR069W, strain VPS5, active compounds read low 1.01 | S. cerevisiae deletion strains, locus YOR070C, strain gyp1, active compounds read low 0.983 | S. cerevisiae deletion strains, locus YOR080W, strain dia2, active compounds read low 0.988 | S. cerevisiae deletion strains, locus YOR083W, strain WHI5, active compounds read low 0.991 | S. cerevisiae deletion strains, locus YOR106W, strain vam3, active compounds read low 1.03 | S. cerevisiae deletion strains, locus YOR136W, strain idh2, active compounds read low 1 | S. cerevisiae deletion strains, locus YOR144C, strain elg1, active compounds read low 0.999 | S. cerevisiae deletion strains, locus YOR184W, strain ser1, active compounds read low 0.994 | S. cerevisiae deletion strains, locus YOR231W, strain MKK1, active compounds read low 1.08 | S. cerevisiae deletion strains, locus YOR265W, strain rbl2, active compounds read low 0.992 | S. cerevisiae deletion strains, locus YOR270C, strain vph1, active compounds read low 0.986 | S. cerevisiae deletion strains, locus YOR290C, strain snf2, active compounds read low 1.02 | S. cerevisiae deletion strains, locus YOR316C, strain cot1, active compounds read low 1 | S. cerevisiae deletion strains, locus YPL051W, strain arl3, active compounds read low 1.01 | S. cerevisiae deletion strains, locus YPL078C, strain atp4, active compounds read low 1.03 | S. cerevisiae deletion strains, locus YPL106C, strain sse1, active compounds read low 1.03 | S. cerevisiae deletion strains, locus YPL240C, strain hsp82, active compounds read low 0.994 | S. cerevisiae deletion strains, locus YPL256C, strain CLN2, active compounds read low 1.06 | S. cerevisiae deletion strains, locus YPR119W, strain clb2, active compounds read low 0.995 | S. cerevisiae deletion strains, locus YPR141C, strain kar3, active compounds read low 1 | S. cerevisiae deletion strains, locus YPR163C, strain tif3, active compounds read low 1 | S. cerevisiae deletion strains, locus YPR167C, strain met16, active compounds read low 1 | S. cerevisiae deletion strains, strain wtn01, active compounds read low 0.996 | S. cerevisiae strains, strain wild type, active compounds read low 1.01
